# Screen size: about 150,000 compounds; about 1,000 (0.67%) were called active. No stated cut-off is given here; in the data, active means % elongation below about 90%; inactive means the rest, inconclusive results apart. What follows is part of a selection rich in actives, with near analogues and random picks from the rest.
# Molecular target: Genome polyprotein (Poliovirus type 1 (strain Mahoney)) (UniProt P03300)
# Assay: inhibitors of poliovirus polymerase RNA elongation – biochemical, fluorescence polarization, total intensity, primary screen (AID 588519); on z-score: compound at 16.7 µg/mL
# Details: stronger effect = lower value; for % elongation: compound at 16.7 µg/mL; for z-score: measured here: FP z-score
# [1] = measured here: total intensity read-out
# Genome polyprotein (Poliovirus type 1 (strain Mahoney)), sequence (P03300 1749-2209 limits assumed): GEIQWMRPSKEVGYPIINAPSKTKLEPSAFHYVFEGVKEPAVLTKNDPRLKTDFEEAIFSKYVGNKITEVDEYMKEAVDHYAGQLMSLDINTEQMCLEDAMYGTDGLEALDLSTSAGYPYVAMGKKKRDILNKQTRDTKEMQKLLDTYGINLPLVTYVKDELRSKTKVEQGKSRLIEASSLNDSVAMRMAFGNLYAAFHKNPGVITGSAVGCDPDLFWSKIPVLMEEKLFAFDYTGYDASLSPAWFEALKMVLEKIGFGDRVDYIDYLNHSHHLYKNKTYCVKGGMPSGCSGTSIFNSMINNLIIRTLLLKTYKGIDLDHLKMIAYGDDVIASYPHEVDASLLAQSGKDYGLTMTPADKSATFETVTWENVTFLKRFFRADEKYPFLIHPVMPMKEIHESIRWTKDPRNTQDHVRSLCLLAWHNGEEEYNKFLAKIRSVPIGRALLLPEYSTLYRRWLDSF
Compound,% elongation,z-score,% elongation [1] [%]
CCOC(=O)c1c(NC2=CC(=O)CCC2)sc2c1CCCCC2,107% (inactive),0.6,112
CC(=O)Nc1c(C)ccc(NC(=O)C2C(C=C(C)C)C2(C)C)c1C (stereo not drawn),102% (inactive),-0.1,102
NS(=O)(=O)c1ccc(N=Cc2c(O)n(Cc3ccc4c(c3)OCO4)c(=O)c3ccccc23)cc1,100% (inactive),0,105
Cc1cc(C(=O)COC(=O)c2ccc(S(=O)(=O)NCc3ccco3)cc2)c(C)n1C,101% (inactive),-0.2,100
Cc1ccc(Cn2nc(C)c(/C=C/C(=O)OCc3nc4ccccc4c(=O)n3CC#N)c2C)cc1,108% (inactive),0.9,119
Cc1ccc(O)c(NC(=O)c2cccs2)c1,99% (inactive),-0.7,108
Cc1ccc(OCCn2cc(C(=O)c3ccccc3)c3ccccc32)cc1,100% (inactive),-0.4,96
COC(=O)C1CCN(S(=O)(=O)c2ccc(Cl)cc2)CC1,103% (inactive),0.2,102
COc1cc(OC)c(N(C)C(=O)c2ccc3c(=O)n4c(nc3c2)CCCCC4)cc1Cl,105% (inactive),0.9,109
Cc1ccc2[nH]c(=O)c(CNCCCN(C)C)cc2c1,100% (inactive),-0.2,102
O=c1ccc(-c2ccc(S(=O)(=O)N3CCc4ccccc43)o2)n[nH]1,102% (inactive),0.6,108
CSC(=S)Nc1ccc(C)cc1,100% (inactive),0.1,104
CCn1c2ccccc2c2cc(CN3CCN(Cc4cccc(Cl)c4)CC3)ccc21,103% (inactive),0.1,108
OC1CCN(C(=S)Nc2ccccc2)CC1,101% (inactive),0,100
CCOC(=O)c1sc(NC(=O)/C=C/c2ccc(Cl)cc2)cc1C,102% (inactive),0.3,106
Fc1ccc(NC(=S)N2CCN=C2Nc2ccc(F)cc2)cc1,87% (active),-5.7,82
CCOc1cc(C2C(C(=O)OC)=C(C)NC3=C2C(=O)c2ccccc23)ccc1O (stereo not drawn),112% (inactive),0.2,113
CC(=O)Oc1c[n+]([O-])n(-c2ccccc2)n1,97% (inactive),-0.6,100
Cc1ccc(NC(=O)COc2ccccc2O)cc1C,103% (inactive),0.1,104
CN(C)C(=O)CCSc1nc2cc(Cl)ccc2o1,103% (inactive),0.3,102
CC(C)c1n[nH]c(=S)n1N,62% (active),-2.9,68

Compound,% elongation,z-score,% elongation [1] [%]
CCOC(=O)c1c(N)sc2c1CC(C)(C)OC2,103% (inactive),0.4,106
CC(C)(C)c1ccc(C(=O)NCCn2c(N)c(C#N)c3nc4ccccc4nc32)cc1,107% (inactive),0.5,112
CCOc1ccccc1CNC(=O)Nc1cn(CC(C)C)c(=O)c2ccccc12,28% (active),-6,48
CCOC(=O)c1c(C)c(-c2ccccc2)n(CC(=O)N2CCN(c3ccccn3)CC2)c1C,99% (inactive),-0.8,104
COc1ccccc1C(=O)COC(=O)COc1ccc(C#N)cc1,108% (inactive),0.7,108
CC(C)(C)NCC(O)COc1c(Br)ccc2c1sc1nc3n(c(=O)c12)CCCCC3 (stereo not drawn),69% (active),-4.7,96
Cc1nnc2ccc(-c3ccc(NS(=O)(=O)c4ccc5c(c4)OCCO5)cc3)nn12,99% (inactive),-1.2,102
O=C(NNc1ncnc2ccccc12)c1ccncc1,106% (inactive),0.6,101
N#CC1=C2Sc3ccccc3N2CC1=O,97% (inactive),-1,165
O=C(CSc1ccccc1)c1ccccc1,79% (active),-2.3,75
CC(C)OC(=O)Nc1ccccc1,106% (inactive),0.8,110
COCCNC(=O)N1c2ccccc2Sc2ccccc21,103% (inactive),0.4,100
CCN(CC)c1nc(C#N)nc(OC)n1,87% (active),-1.5,90
Cc1cc(NC(=O)c2ccccc2C)no1,103% (inactive),0.4,103
O=C(Nc1ccc(S(=O)(=O)C(F)F)cc1)c1cccnc1N1CCCC1,102% (inactive),-0.3,104
CCc1ccccc1N1CC(c2nc3ccccc3n2CCCCOc2ccccc2)CC1=O (stereo not drawn),63% (active),-7.7,68
CCN(CC)CCNC(=O)c1cc2c(=O)oc3ccc(C)cc3c2s1,89% (active),-1.5,89
O=C(c1ccccc1)N1CCN(c2cccc(Cl)c2)CC1,100% (inactive),-0.3,95
CCCCOC(=O)Nc1nccs1,100% (inactive),-0.4,99
COc1ccc(C/C(C#N)=C/N2CCN(c3ccccc3F)CC2)cc1,102% (inactive),0.1,107
